Assay results as given in PubChem BioAssay (NCATS).
Results filed as inconclusive are left out. The source made the active and inactive calls. Unless noted, the call rests on the fitted dose curve; in most records, active means well fitted curve in either direction with a large enough effect (not every such curve was filed as active); inconclusive means small, poorly fitted or top-dose-only effect, or another doubt; inactive means flat fitted curve, though single readings scatter.

Experiments:
[1] = biological target: Lysosomal acid glucosylceramidase (Homo sapiens) (UniProt P04062); experiment: Glucocerebrosidase-p2 (AID 348; in the data active means potency below about 10 µM; further: potency means the concentration at half of the fitted maximal effect); conditions: purified GBA, blue fluorogenic substrate, 40 min
Procedure, shortened: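 Compounds titrated from 0.6 nM upwards against 0.2 nM enzyme in pH 5.9 citric acid/KH2PO4, taurocholate, tween-20; blue fluorogenic substrate 80 uM, 40 min room temperature, stopped and read Ex 365/Em 440 for AC50.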

[2] = AP1 Signaling Pathway (AID 357); conditions: ME-180 AP-1-bla reporter, EGF-induced, beta-lactamase ratio, 5 h; at 7.69 µM (top of the series) unless noted;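 further: ME-180 reporter cells stimulated with EGF at its EC50 level; on the % scale 0 is the no-effect control and ±100 the full control effect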
Procedure, shortened: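 Modulation of EGF-driven AP-1 transcription was assessed with a beta-lactamase reporter in ME-180 cells. Compound and EC50 EGF were co-incubated 5 hours at 37 °C before 2.5-hour CCF4 loading at room temperature and dual-emission reading.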

[3] = biological target: Cytochrome P450 1A2 (Homo sapiens) (UniProt P05177); experiment: p450-cyp1a2 (AID 410; calls by dose curve;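 further: -100% = full effect of reference inhibitor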)
Procedure, shortened: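 Human CYP1A2 (20nM) demethylated Luciferin-ME at its Km (100uM) in 100mM KPO4. After 10 min compound preincubation, NADPH regeneration ran the reaction 60 min at room temperature. Luciferin was read by luminescence, normalized to 57 uM furafylline.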

[4] = Stat Signaling Pathway (AID 446); conditions: ME-180 (cervical carcinoma) SIE beta-lactamase reporter, IL-6 stimulated, 5 h; at 7.69 µM (top of the series) unless noted;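 further: ME-180 cervical cancer cells given 40 pM IL-6 alongside compound; SIE-controlled beta-lactamase reporter measured as 460/530 nm FRET emission ratio; on the % scale 0 is the no-effect control and ±100 the full control effect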
Procedure, shortened: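 IL-6/STAT signaling read in ME-180 cells via an SIE beta-lactamase reporter. Stimulus was 40 pM IL-6 (its AC50) for 5 hrs, so both activation and inhibition register.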

[5] = biological target: Glucocorticoid receptor (Homo sapiens) (UniProt P04150); experiment: GR-EFC Redistribution (AID 451; calls by dose curve; further: potency means the concentration at half of the fitted maximal effect); conditions: CHO-K1 GR-EFC translocation, beta-gal luminescence, 2 h
Procedure, shortened: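 Translocation of GR-ED fusion to nuclear EA restores b-gal, read by luminescence after 1 h room-temperature detection. Engineered CHO-K1 biosensor cells, 1,000/well, exposed 2 h at 37 C to titrations up to 46 uM final.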

[6] = biological target: Mitogen-activated protein kinase 10 (Mus musculus) (UniProt Q61831); experiment: JNK3 AlphaScreen Assay (AID 530);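 further: kinase came from lysate of stimulated human HepG2 cells; signal reports phosphorylation of biotinylated GST-cJun 1-79 at Ser73 with 10 µM ATP; on the % scale 0 is the no-effect control and ±100 the full control effect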
Procedure, shortened: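 Room-temperature AlphaScreen kinase assay; pre-activated HepG2 lysate as JNK3 source, biotin-GST-cJun(1-79) substrate, 10 uM ATP, compound 15 min preincubation.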

[7] = biological target: 3',5'-cyclic-AMP phosphodiesterase 4B (Homo sapiens) (UniProt Q07343); experiment: qHTS Assay for Inhibitors of PDE-IV (AID 607; active means well fitted activation curve with a large enough effect in the main read-out, with a control signal flat, not every such curve was filed as active; further: % of control where 0% means no effect)
Procedure, shortened: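 Live HEK293 cells with a modified cyclic nucleotide-gated (CNG) channel report intracellular cAMP via membrane-potential dye fluorescence (ex 535/em 590 nm). Endogenous PDE-IV was targeted. Compounds were tested at up to 22.9 uM final; RO 20-1724 100 uM served as control.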

[8] = biological target: Cytochrome P450 3A4 (Homo sapiens) (UniProt P08684); experiment: qHTS Assay for Inhibitors and Substrates of Cytochrome P450 3A4 (AID 884; active means well fitted curve in the direction sought with a large enough effect; an effect the other way counts as inactive or inconclusive; further: potency means the concentration at half of the fitted maximal effect; nearly all actives have a fitted effect of over 50% in size)
Procedure, shortened: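 20 nM human CYP3A4 with 25 uM Luciferin-PPXE (at KM) in 200 mM KPO4, preincubated 10 min with compound; NADPH regeneration started a 60 min RT reaction. Luciferin detected by luminescence, normalized to 57 uM ketoconazole as full inhibition.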

[9] = biological target: Cytochrome P450 3A4 (Homo sapiens) (UniProt P08684); experiment: qHTS Assay for Activators of Cytochrome P450 3A4 (AID 885; active means well fitted curve in the direction sought with a large enough effect; an effect the other way counts as inactive or inconclusive; further: nearly all actives have a fitted effect of over 65% in size)
Procedure, shortened: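 Quantitative HTS format: compounds preincubated with 20nM human CYP3A4 and Luciferin-PPXE substrate at KM, reaction started by NADPH regeneration, stopped after 60 min, luciferase luminescence read 20 min later.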

[10] = qHTS Assay for Lipid Storage Modulators (AID 1519; calls by dose curve); conditions: Drosophila S3 cells, BODIPY lipid droplet/cell ratio, laser cytometry, cells loaded with oleic acid; for activity change, negative = inhibition: at 57.5 µM (top of the series)
Procedure, shortened: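 Cells seeded at 5,000 per well were treated with compounds over a concentration series and loaded with oleic acid (400 uM, as added). Lipid droplet fluorescence (488 nm excitation, 500-530 nm channel) was read by laser-scanning cytometry and normalized to 20 uM Triacsin C.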

[11] = NFAT Signaling Pathway (AID 444); conditions: Jurkat NFAT-bla M1, carbachol, beta-lactamase ratio, 5 h; at 7.69 µM (top of the series) unless noted;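 further: carbachol stimulus at about its EC50 of 1 µM final; on the % scale 0 is the no-effect control and ±100 the full control effect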
Procedure, shortened: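 Read-out: CCF4 FRET ratio (460 nm/530 nm) after 1 h RT dye loading, used for %activity and AC50 from titration series. Cells: Jurkat NFAT-β-lactamase/M1 line, treated with compound plus 1 uM carbachol for 5 h, 37 °C.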

[12] = biological target: Cytochrome P450 2C19 (Homo sapiens) (UniProt P33261); experiment: qHTS Assay for Inhibitors and Substrates of Cytochrome P450 2C19 (AID 899; active means well fitted curve in the direction sought with a large enough effect; an effect the other way counts as inactive or inconclusive; further: on the % scale 0 is the no-effect control and ±100 the full control effect; nearly all actives have a fitted effect of over 60% in size)
Procedure, shortened: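 Luminescence readout of luciferin formed from 10uM Luciferin-H EGE (KM level) by 5 nM CYP2C19 in 50mM KPO4. 60 min NADPH-driven reaction at 37C after 10 min compound preincubation; data scaled to 57uM ketoconazole inhibition.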

[13] = measured here: cell count channel max response
[14] = measured here: lipid channel max response

Cytochrome P450 1A2 (Homo sapiens), sequence (P05177 whole entry, looked up): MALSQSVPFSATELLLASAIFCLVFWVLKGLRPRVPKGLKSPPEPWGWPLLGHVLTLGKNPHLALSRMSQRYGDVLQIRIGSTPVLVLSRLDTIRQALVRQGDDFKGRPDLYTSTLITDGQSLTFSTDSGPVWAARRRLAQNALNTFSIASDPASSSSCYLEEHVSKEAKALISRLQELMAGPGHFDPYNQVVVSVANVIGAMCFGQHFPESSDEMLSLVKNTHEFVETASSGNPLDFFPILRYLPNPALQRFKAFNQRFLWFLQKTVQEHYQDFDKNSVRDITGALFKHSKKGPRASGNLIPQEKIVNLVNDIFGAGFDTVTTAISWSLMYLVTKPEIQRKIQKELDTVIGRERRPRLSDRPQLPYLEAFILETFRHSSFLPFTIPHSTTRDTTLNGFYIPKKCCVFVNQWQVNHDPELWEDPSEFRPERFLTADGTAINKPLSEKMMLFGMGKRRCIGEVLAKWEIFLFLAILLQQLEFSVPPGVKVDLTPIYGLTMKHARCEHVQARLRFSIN
Glucocorticoid receptor (Homo sapiens), sequence (P04150 whole entry, looked up, the tested form may be a part): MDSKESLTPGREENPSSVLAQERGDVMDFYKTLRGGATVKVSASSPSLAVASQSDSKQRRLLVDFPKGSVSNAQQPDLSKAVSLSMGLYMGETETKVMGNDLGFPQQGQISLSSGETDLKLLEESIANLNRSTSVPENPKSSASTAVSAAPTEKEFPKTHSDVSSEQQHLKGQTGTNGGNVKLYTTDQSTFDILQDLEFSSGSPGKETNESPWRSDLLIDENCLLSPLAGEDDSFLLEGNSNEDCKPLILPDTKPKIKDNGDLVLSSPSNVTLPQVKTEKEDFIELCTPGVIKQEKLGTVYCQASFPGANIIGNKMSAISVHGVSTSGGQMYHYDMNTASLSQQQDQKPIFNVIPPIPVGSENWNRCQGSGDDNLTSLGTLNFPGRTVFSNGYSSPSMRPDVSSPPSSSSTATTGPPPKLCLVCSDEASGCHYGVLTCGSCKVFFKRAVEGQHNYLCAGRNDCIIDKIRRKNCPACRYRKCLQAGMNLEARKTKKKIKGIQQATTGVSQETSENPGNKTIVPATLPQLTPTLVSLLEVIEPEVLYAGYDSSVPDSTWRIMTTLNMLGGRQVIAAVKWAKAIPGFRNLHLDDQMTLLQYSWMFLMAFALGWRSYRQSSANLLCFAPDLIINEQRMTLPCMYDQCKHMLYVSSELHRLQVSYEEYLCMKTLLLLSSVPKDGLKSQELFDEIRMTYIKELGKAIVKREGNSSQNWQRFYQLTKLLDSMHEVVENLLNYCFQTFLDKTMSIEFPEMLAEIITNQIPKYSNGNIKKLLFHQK
3',5'-cyclic-AMP phosphodiesterase 4B (Homo sapiens), sequence (Q07343 whole entry, looked up): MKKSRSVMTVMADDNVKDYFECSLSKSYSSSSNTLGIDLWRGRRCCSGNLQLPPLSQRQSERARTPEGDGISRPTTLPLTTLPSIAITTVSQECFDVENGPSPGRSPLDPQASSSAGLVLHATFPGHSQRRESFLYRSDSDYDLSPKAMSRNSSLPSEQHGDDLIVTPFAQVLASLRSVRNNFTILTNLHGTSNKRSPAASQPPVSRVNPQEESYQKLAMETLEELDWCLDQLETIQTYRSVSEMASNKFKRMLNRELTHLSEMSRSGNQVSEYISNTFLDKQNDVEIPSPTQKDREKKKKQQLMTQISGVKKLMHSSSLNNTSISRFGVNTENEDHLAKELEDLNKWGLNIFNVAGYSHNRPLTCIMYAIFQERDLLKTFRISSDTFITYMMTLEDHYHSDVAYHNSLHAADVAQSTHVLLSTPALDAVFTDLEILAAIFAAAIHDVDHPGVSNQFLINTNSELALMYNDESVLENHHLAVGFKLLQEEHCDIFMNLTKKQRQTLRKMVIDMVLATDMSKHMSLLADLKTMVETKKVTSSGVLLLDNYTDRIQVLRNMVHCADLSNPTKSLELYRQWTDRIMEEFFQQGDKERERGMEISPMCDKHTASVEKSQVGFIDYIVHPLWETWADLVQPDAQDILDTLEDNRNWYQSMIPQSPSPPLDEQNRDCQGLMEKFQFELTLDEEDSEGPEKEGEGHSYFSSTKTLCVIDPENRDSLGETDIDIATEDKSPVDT
Lysosomal acid glucosylceramidase (Homo sapiens), sequence (P04062 whole entry, looked up): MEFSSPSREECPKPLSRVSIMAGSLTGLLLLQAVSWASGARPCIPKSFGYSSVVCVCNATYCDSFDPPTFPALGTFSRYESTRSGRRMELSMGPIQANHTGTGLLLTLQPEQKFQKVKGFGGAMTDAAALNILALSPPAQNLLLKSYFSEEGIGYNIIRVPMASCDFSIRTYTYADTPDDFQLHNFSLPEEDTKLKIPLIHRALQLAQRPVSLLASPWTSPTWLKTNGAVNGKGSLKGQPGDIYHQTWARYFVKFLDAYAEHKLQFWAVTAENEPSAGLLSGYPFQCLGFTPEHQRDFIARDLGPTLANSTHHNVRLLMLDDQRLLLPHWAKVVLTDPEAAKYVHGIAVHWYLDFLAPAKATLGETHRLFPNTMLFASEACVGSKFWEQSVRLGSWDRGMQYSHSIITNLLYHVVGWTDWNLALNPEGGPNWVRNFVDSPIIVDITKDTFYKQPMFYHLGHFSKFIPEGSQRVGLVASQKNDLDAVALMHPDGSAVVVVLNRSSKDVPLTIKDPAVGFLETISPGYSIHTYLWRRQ
Cytochrome P450 3A4 (Homo sapiens), sequence (P08684 whole entry, looked up): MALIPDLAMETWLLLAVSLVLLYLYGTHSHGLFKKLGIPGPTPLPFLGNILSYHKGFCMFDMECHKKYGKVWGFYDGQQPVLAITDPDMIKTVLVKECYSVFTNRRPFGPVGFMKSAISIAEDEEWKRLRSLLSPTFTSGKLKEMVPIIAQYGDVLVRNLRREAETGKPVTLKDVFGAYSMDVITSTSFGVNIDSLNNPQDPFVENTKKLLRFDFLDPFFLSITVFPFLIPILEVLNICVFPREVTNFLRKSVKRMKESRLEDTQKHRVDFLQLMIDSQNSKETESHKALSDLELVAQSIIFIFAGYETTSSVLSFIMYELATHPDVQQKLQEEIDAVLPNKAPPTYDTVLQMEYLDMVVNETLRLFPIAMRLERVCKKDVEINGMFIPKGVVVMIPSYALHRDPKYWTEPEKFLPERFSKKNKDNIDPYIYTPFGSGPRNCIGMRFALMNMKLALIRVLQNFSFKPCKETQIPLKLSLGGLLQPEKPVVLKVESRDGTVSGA
Cytochrome P450 2C19 (Homo sapiens), sequence (P33261 whole entry, looked up): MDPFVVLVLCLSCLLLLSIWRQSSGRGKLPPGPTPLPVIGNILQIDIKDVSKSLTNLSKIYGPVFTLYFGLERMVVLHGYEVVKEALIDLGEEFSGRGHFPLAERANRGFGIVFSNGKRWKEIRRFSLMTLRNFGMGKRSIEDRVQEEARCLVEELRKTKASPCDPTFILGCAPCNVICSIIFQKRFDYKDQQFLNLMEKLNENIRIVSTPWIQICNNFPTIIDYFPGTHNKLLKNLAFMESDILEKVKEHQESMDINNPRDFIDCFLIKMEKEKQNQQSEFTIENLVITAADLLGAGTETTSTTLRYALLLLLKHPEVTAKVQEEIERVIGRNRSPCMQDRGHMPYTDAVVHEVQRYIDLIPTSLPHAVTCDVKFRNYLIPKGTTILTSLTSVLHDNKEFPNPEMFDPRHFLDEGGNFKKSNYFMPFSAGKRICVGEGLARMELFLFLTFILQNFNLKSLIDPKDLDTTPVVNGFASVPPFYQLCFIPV

Row | Compound | Potency [1] | activity change, negative = inhibition [2] | Potency [3] | activity, negative = inhibition [4] | Potency [5] | Potency [6] | Potency [7] | Potency [8] | Potency [9] | activity change, negative = inhibition [10] | max response [10, 13] [%] | max response [10, 14] [%] | activity change, negative = inhibition [11] | Potency [12]
1 | O=C(c1cc(C(F)(F)F)cc(C(F)(F)F)c1)N1CCC[C@@]2(CCN(c3ccncc3)C2)C1 | > 11.4 µM (inactive) | 6.68% (inactive) | inactive | 1.59% (inactive) | > 46 µM (inactive) | inactive | inactive | 6.31 µM (active) | inactive | 1.83% (inactive) | -11 | -5.86 |  | 
2 | CS(=O)(=O)N1CCC[C@@]2(CCN(c3ccncc3)C2)C1 | > 11.4 µM (inactive) | -3.38% (inactive) | inactive | 1.56% (inactive) | > 46 µM (inactive) | inactive | inactive | 7.94 µM (active) | inactive | -0.375% (inactive) | -15.6 | -16.3 | -25.4% (inactive) | 
3 | Cc1noc(C)c1C(=O)N1CCC[C@@]2(CCN(Cc3cc(C(F)(F)F)cc(C(F)(F)F)c3)C2)C1 | > 11.4 µM (inactive) | 1.15% (inactive) | inactive | 1.36% (inactive) | > 46 µM (inactive) | inactive | inactive |  | inactive | 4.37% (inactive) | 12.5 | 19.6 | 14.8% (inactive) | inactive
